Assay results from PubChem BioAssay AID1347416 (National Center for Advancing Translational Sciences (NCATS), 2020).
The campaign covered roughly 4,100 compounds. About 1,600 (39%) were called active. Roughly 25% stayed inconclusive and do not appear here. Calls follow the shape of the dose curve; as a rule, active = well fitted inhibition curve with a large enough effect; inconclusive = small, poorly fitted or top-dose-only effect; inactive = no such curve, though single readings can be large or run the other way. This is one part of the list.

Assay: qHTS Validation assay for Inhibitors of Plasmodium falciparum Dd2 growth in vitro; also: nearly all actives have a fitted effect of over 70% in size
Conditions: P. falciparum Dd2 in RBCs, SYBR Green growth, 72 h; series mostly up to 28.7 µM; activity change, negative = inhibition: at the top concentration
How it was run: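 P. falciparum Dd2-infected red blood cells (2.5% hematocrit, 0.3% parasitemia) grown 72 h at 37 °C under 5% O2 with compounds in a titration, 29 uM to 0.5 nM final. Growth read as SYBR Green-1 fluorescence after ~16 h lysis; artesunate 300 nM as positive control.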
% is scaled to controls: 0 for no effect and ±100 for the full control effect; potency is read from the fitted curve at half-maximal effect.

Activity change, negative = inhibition, inactive:
COc1ccc(-c2noc(CCCC(=O)N3CCCC3c3nc(C4CCOCC4)no3)n2)cc1OC (stereo not drawn) -2.3%, CCc1cccc(NC(=O)c2ccc3c(c2)N(C)C2CCCCN2C3=O)c1 (stereo not drawn) -18.7%, O=C(COC(=O)c1cccc(Br)c1)NCCNC(=O)COC(=O)c1cccc(Br)c1 26.2%, COCCn1c(=O)n([C@H]2CCCN(C(=O)CC3CCCCC3)C2)c2ncccc21 8.85%, CC1(CCCCc2ccccc2)COc2ccc(C(=O)NC3CCC(O)CC3)cc2N1 (stereo not drawn) 41.1% [at 43.1 µM], O=C(c1ccc(F)cc1)N1CCC(c2nn(Cc3ccccc3)c(=O)[nH]2)CC1 38.4%, Cc1ccc(S(=O)(=O)NCc2nc3nc(C)cc(C)n3n2)c(C)c1 12.5%, CN1c2cc(C(=O)Nc3ccc(F)cc3)ccc2C(=O)N2CCCCC21 (stereo not drawn) -5.09%, O=C(CSc1nnc(Cc2cccs2)n1-c1ccc(Cl)cc1)NCc1ccc2c(c1)OCO2 12.4%, CO[C@H]1C(=O)N(C2CCN(S(=O)(=O)c3cccnc3)CC2)[C@H]1c1ccncc1 -3.7%, c1ccc(-c2noc(-c3ccn4c(CN5CCN(c6ccccn6)CC5)nnc4c3)n2)cc1 -6.11%, COc1cc(CN2Cc3ccccc3C2)ccc1OCC(O)CN1CCOCC1 (stereo not drawn) 39.4%, CN1c2cc(C(=O)NCc3ccc(F)cc3)ccc2C(=O)N2CCCCCC21 (stereo not drawn) 10%, CC(=O)N1CCC([C@@H]2CN(C3CCN(CC(C)C)CC3)C[C@H]2CO)CC1 11.4%, CN(Cc1ccc(-c2ccccc2)cc1)C(=O)C1CC1 11.1% [at 43.1 µM], NS(=O)(=O)c1ccc(NC(=O)CN2C(=O)COc3ccc(Cl)cc32)cc1 13.6%, Cc1ccccc1-c1cc(C(=O)N2CCC3(CC2)CC(O)CCO3)[nH]n1 (stereo not drawn) 14.5%, CC1CCN(S(=O)(=O)c2ccc(NC(=O)c3ccco3)cc2)CC1 4.42%, Cc1nn(C)c2nc(-c3ccccn3)nc(N3CCC4(CC3)COC(=O)O4)c12 32.9%, CC(=O)c1cccc(NC(=O)[C@H]2O[C@@H]3OC(C)(C)O[C@@H]3[C@H]3OC(C)(C)O[C@H]32)c1 16.4%, CC(C)CCN1CCC2(CC1)CC(=O)N(c1ccccc1)c1ccccc1O2 -9.65%, CCc1ccc(N=C2NC(=O)CC(C(=O)Nc3ccc(OC)cc3)S2)cc1 (stereo not drawn) -23.4%, COc1ccc(NC(=O)c2cc3n(n2)CC(c2ccc(Cl)cc2)OC3)cc1Cl (stereo not drawn) 20.3%, COCCn1cnc2ccc(Nc3ccc(C(F)(F)F)cc3)nc2c1=O 9.07% [at 43.1 µM], COc1cccc(C(=O)N2CCc3nc(C4CC4)nc(-c4ccc(Cl)cc4)c3C2)c1 -28.7%, CCOC(=O)C1CCN(C(=O)CSc2nc(N)cc(=O)[nH]2)CC1 21.4%, COc1ccc2nc3oc(C(=O)NCc4cccs4)cc3cc2c1 1.28%, COc1ccc(-c2cn(C)c(=O)n3cc(COc4ccc(Cl)cc4)nc23)cn1 36.1% [at 43.1 µM], O=C(Nc1cccc(C(F)(F)F)c1)C1CCN(S(=O)(=O)c2cccc3nsnc23)CC1 5.55%, COc1ccc(NC(=O)c2nnn(Cc3ccccc3C)c2N)c(OC)c1 11.2%, COC(=O)c1nn(-c2ccc3c(c2)CCN3C(C)=O)cc1O 45.4%, COc1cc(Nc2ncncc2-c2nc(-c3ccccc3)no2)cc(OC)c1OC -9.59%, CCC(C)NC(=O)C1COC2(CCN(C(=O)c3cccc(Cl)c3)CC2)N1C(=O)c1ccccc1C (stereo not drawn) -20%

Potency, active:
COc1cccc(NC(=O)c2ccc(-c3nnc4ccc(NC(=O)C5CCC5)cn34)cc2)c1 3.76 µM, CC(=O)Nc1cccc(C(=O)N2CCC3(CC2)N=C(c2ccc(C)cc2)NO3)c1 0.842 µM, CC1(c2ccccc2)N(Cc2ccccc2F)C(=O)OC12CCN(Cc1cccc(O)c1)CC2 (stereo not drawn) 6.68 µM, O=C(Nc1ccc(C2=NCCN2)cc1)c1ccc(C(=O)Nc2ccc(C3=NCCN3)cc2)c([N+](=O)[O-])c1 0.237 µM, CCN(CC)CCNC(=O)C12CCCC=C1N(Cc1ccccc1)C(=O)CC2 (stereo not drawn) 8.41 µM, CCCCCCCn1c(NC(=O)CC)nc2ccccc21 16.8 µM, COc1cccc(Cn2c(Oc3ccccc3)nc3c2c(=O)n(C)c(=O)n3C)c1 4.73 µM, CN(CC(=O)Nc1cccc(F)c1)C(=O)c1ccc(-c2cccc(C(F)(F)F)c2)o1 0.668 µM, COc1cccc(C(NC(C)=O)c2ccc3cccnc3c2O)c1 (stereo not drawn) 4.22 µM, O=c1[nH]c(N2CCOCC2)nc2c1CCN(Cc1ccccc1C(F)(F)F)CC2 4.73 µM, O=C(Cc1ccc(O)cc1)N1CC(CNc2ccccc2)C2(C1)CN(c1ccccc1)C2 (stereo not drawn) 0.243 µM, O=C(Nc1ccc2c(N3CCOCC3)ncnc2c1)c1cccc(Br)c1 4.22 µM, CN1CCOc2c(C(=O)NCc3cccnc3)cc(-c3cccc4[nH]ccc34)cc21 8.63 µM, O=C1CC2(CCN(CC3CCCCC3)CC2)Oc2cc(Cl)ccc21 1.5 µM, Cc1nn2c3c(cnc2c1-c1ccccc1)C(=O)CC(c1ccco1)C3 (stereo not drawn) 9.44 µM, COc1ccc(/C=C\c2onc(C)c2S(=O)(=O)N2CCC(C(=O)Nc3ccc(C)cc3C)CC2)cc1 0.842 µM, CCN1CCN(c2cc(C)c3cc(NC(=O)c4ccc(Br)o4)ccc3n2)CC1 6.68 µM, Cc1cccc(Cn2nnc3c(=O)[nH]c(C4CCCN(C(=O)c5ccc(C(C)(C)C)cc5)C4)nc32)c1 (stereo not drawn) 2.66 µM, Cc1ccc(S(=O)(=O)NC(=O)Nc2ccc(N(C)C)cc2)cc1 1.33 µM, CCN1CCN(Cc2ccc(NC(=O)c3ccc(C)c(NC(=O)C4=NN(c5ccccc5)C(=O)C4)c3)cc2C(F)(F)F)CC1 8.41 µM, CC1CCN(c2ccc(C(=O)NCc3ccco3)cc2[N+](=O)[O-])CC1 6.68 µM, COc1ccc(-n2nc(C(=O)NCCc3ccc(OC)c(OC)c3)c3c4ccccc4n(C)c3c2=O)cc1Cl 2.99 µM, COC(=O)C1=C(C)NC(C)=C(C(=O)OC(C)(C)CN(C)CCC(c2ccccc2)c2ccccc2)C1c1cccc([N+](=O)[O-])c1 (stereo not drawn) 2.99 µM, CCSc1nc2sc3c(c2c(=O)n1-c1ccccc1)CCN(C)C3 6.68 µM, COc1cccc(NC(=O)c2ccc(NCCCN3CCC(C)CC3)c([N+](=O)[O-])c2)c1 7.5 µM
